Experimental data as given in PubChem BioAssay AID463173 (ICCB-Longwood Screening Facility, Harvard Medical School, 2010).
In all, about 52,000 compounds went through this assay and about 1,700 (3.3%) were called active. No stated cut-off is given here; in the data, active means survival mostly below about 52% (no sharp cut-off); inactive means mostly above about 56%. This excerpt belongs to a sample that is enriched for actives.

The molecules below were run on Wild type (assay: S. aureus survival, RN4220 and DeltatarO strains – OD600, teichoic acid synthesis inhibitors, primary screen (AID 463173)). Settings: S. aureus RN4220 wild type/DeltatarO growth, OD600, 18 h, stronger effect = lower value, screened at 18.75 µg/mL (by protocol).

Structure (SMILES)	survival
Cc1ccc(CC(=O)N(Cc2nc(-c3ccc(C)cc3)no2)C(C)C)cc1	-1% (active)
CCCCN(CC)CCCNC(=O)c1cc2c(=O)oc3ccc(C)cc3c2s1	97% (inactive)
Cc1cccc(-n2c(=O)c3c(c4cc(C)ccc4n3C)n(Cc3ccccc3F)c2=O)c1	153% (inactive)
O=C(CCn1c(=O)c2sccc2n(Cc2ccc(F)cc2Cl)c1=O)NCc1ccc2c(c1)OCO2	92% (inactive)
COc1ccc(Cn2ccc3nc(C)c(C(=O)Nc4ccc(F)cc4)cc3c2=O)cc1	-3% (active)
O=C(Cc1ccccc1)Nc1sc2c(c1C(=O)Nc1cccc(Cl)c1)CCCCC2	91% (inactive)
O=C(CS(=O)(=O)c1cccc2nsnc12)N1CCN(c2ccc(F)cc2)CC1	97% (inactive)
Cc1cccc(C)c1-n1ncc(C(=O)NCCN2CCN(C)CC2)c1C1CCN(C(=O)OC(C)(C)C)CC1	0% (active)
CCCC(=O)Nc1cccc(-c2nc3ncccc3o2)c1	88% (inactive)
CN(C)CCCN(C(=O)c1cccs1)c1nc2ccc(F)cc2s1	76% (inactive)
COC(=O)c1sc2cccc(F)c2c1S(=O)(=O)Nc1ccc(N(C)C)cc1	53% (inactive)
CCOc1ccccc1N1CC(c2nc3ccccc3n2CCCCOc2ccccc2)CC1=O (configuration not stated)	73% (inactive)
COc1ccccc1N1CCN(CC(O)COc2cc(C)cc(C)c2)CC1 (configuration not stated)	82% (inactive)
Cc1ccc(-n2ncc3c(NCCc4ccccc4)ncnc32)cc1Cl	65% (inactive)
O=C(NCc1ccccc1Cl)C1CCCN(c2ncnc3onc(-c4ccc(F)cc4)c23)C1 (configuration not stated)	65% (inactive)
O=C1S/C(=C\c2ccccc2)C(=O)N1CN1CCOCC1	125% (inactive)
CCOc1ccc(C2CC(=O)Nc3c2c(=O)[nH]c2ncnn32)cc1 (configuration not stated)	68% (inactive)
CCCCCNC(=O)c1ccc2c(c1)nc(C)n2-c1cccc(C)c1	-2% (active)
COc1ccccc1NC(=O)c1sc2nc(C)c(C(=O)Nc3ccc(C)cc3C)c(-c3ccccc3Cl)c2c1N	139% (inactive)

Structure (SMILES)	survival
COc1ccc(-c2nnn3c2nc(N2CCCC(C)C2)c2ccccc23)cc1 (configuration not stated)	0% (active)
CCOCCc1nn2c(=O)cc(COC(=O)c3ccco3)nc2s1	85% (inactive)
CCc1ccc2nc(N(Cc3cccnc3)C(=O)c3cccs3)sc2c1	127% (inactive)
Cc1ccc(O)c(C(CC(=O)NCC2(c3ccccc3)CCCC2)c2ccccc2)c1 (configuration not stated)	6% (active)
Clc1ccc(Nc2c(-c3ccccc3Cl)nc3ccc(Cl)cn23)cc1	25% (inactive)
Cc1ccc(-n2ncc3c(N4CCN(Cc5ccccc5)CC4)ncnc32)cc1	131% (inactive)
CCCN(CCC)C(=O)CSc1c2c(nc3ccc(Cl)cc13)CCCC2	52% (inactive)
Cc1ccc(N2CCN(S(=O)(=O)c3ccc(F)c(C(=O)Nc4ccc(Cl)cc4Cl)c3)CC2C)cc1 (configuration not stated)	-6% (active)
COc1ccccc1CNC(=O)C1CCCN(S(=O)(=O)c2ccc3c(c2)oc(=O)n3C)C1 (configuration not stated)	92% (inactive)
Cc1cccc(Cn2c(SCc3ccc(C(=O)NCc4ccccc4F)cc3)nc3ccncc32)c1	80% (inactive)
Cc1ccc2cccc(NC(=O)C(C)Oc3ccc(Cl)cc3Cl)c2n1 (configuration not stated)	-9% (active)
Cc1cc2nn(-c3ccccc3)nc2cc1NC(=O)c1cccc2c(Cl)cccc12	70% (inactive)
Cc1cccc(C)c1OCc1cc(=O)n2c3c(sc2n1)CCCC3	-1% (active)
CCOC(=O)c1c(Nc2ccc(O)cc2)nnc(-c2ccccc2)c1-c1ccccc1	96% (inactive)
COc1ccccc1N=C1SC(C(=O)Nc2ccccc2OC)CC(=O)N1C (configuration not stated)	73% (inactive)
CCC1CCCCN1C(=O)c1ccc2c(c1)N(Cc1cccc(Cl)c1)C(=O)c1ccccc1S2(=O)=O (configuration not stated)	73% (inactive)
Cc1nn(CCC(=O)NCc2ccc(N(C)C)cc2)c(=O)c2nn(-c3ccccc3)c(C)c12	87% (inactive)
CCOC(=O)CSc1nc2sc3c(c2c(=O)n1-c1ccccc1)CCC(C(C)(C)C)C3 (configuration not stated)	70% (inactive)
CCOc1ccccc1CNC(=O)CCn1ccc2cc(S(=O)(=O)N3CCC(C)CC3)ccc21	69% (inactive)

Structure (SMILES)	survival
Cc1cc2c(cc1C)-n1c(-c3ccccc3)c3c(=O)n(C)c(=O)n(C)c3c1C(c1ccco1)N2 (configuration not stated)	88% (inactive)
COc1cccc(C(=O)N(Cc2nc(-c3ccc(Cl)cc3)no2)C(C)C)c1OC	46% (inactive)
C=Cc1ccc(Cn2nc(-c3ccc(C)cc3)ccc2=O)cc1	57% (inactive)
Clc1ccc2nc(-c3ccc(Br)o3)c(Nc3ccc4c(c3)OCCO4)n2c1	93% (inactive)
Cc1ccccc1Nc1c(-c2ccco2)nc2c(C)cccn12	1% (active)
COc1ccc2c(c1)c1c(c(=O)n(-c3cccc(C)c3)c(=O)n1CC(=O)NCCC1=CCCCC1)n2C	74% (inactive)
O=C(CSc1n[nH]c(-c2ccccc2)n1)N1CCN(c2ccc(F)cc2)CC1	65% (inactive)
O=C(CCC1N=C2c3ccccc3N=C(SCc3ccccc3Cl)N2C1=O)N1CCN(c2ccccc2)CC1 (configuration not stated)	65% (inactive)
Cc1ccc(OCC(=O)Nc2ccc3nc(SCCOc4ccccc4)sc3c2)cc1	99% (inactive)
Cc1ccc(C)c(N2CCN(S(=O)(=O)c3ccc4[nH]c5c(c4c3)CCCC5)CC2)c1	-4% (active)
CN(C)CCCN(C(=O)c1ccc(Br)s1)c1nc2ccc(F)cc2s1	-6% (active)
COc1ccc(N2CCN(c3oc(/C=C/c4ccc(F)cc4)nc3C#N)CC2)cc1	84% (inactive)
CCC(=O)C1=C(c2ccc(C)cc2)N(C(=O)CC)n2c(nnc2C2CCCCC2)S1	76% (inactive)
CCCOc1ccc(C2C(=O)N(C3CCCCCC3)CC(=O)N2Cc2ccccc2OC)cc1OC (configuration not stated)	87% (inactive)
CCCN(CCC)C(=O)c1cc2c(=O)n3cccc(C)c3nc2s1	80% (inactive)
O=C(Cn1c(=O)oc2ccccc21)NCc1cccc(Cl)c1	78% (inactive)
COc1cccc(C(=O)Nc2ccc(C(=O)OCc3cc(=O)n4nc(C5CC5)sc4n3)cc2)c1	63% (inactive)
CCOC(=O)c1cnc2cc(C(F)(F)F)ccc2c1N1CCN(c2cccc(Cl)c2)CC1	55% (inactive)
CCOc1ccc(CNCCSc2nnnn2C)cc1OC	72% (inactive)
